According to PubChem BioAssay:
For part of these data: Potency and affinity values are given separately. Calls of active or inactive are those of the source.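 The calls were made as follows, unless noted: active = primary screen inhibitor hit that blocks the TRPC4 channel at some tested dose, yielding a dose curve; inactive = the rest.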

Key:
[1] = system: TRPC4 beta (transient receptor potential cation channel C4), mouse; test: TRPC4 cation channel opening, retest – cell-based, Fluo4 calcium, HEK293 TRPC4beta/mu-opioid, duplicates, 10 µM, confirmation (AID 2426;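 active = fluorescence ratio normalized to control raised more than 50% in primary screen plus both repeat runs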;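 as to activation: percent rise of integrated ratio over buffer wells lacking compound which define 0%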); settings: Fluo4 calcium fluorescence, at 10 µM; hits give high values
[2] = system: transient receptor potential cation channel C4 beta (TRPC4), mouse; test: TRPC4 cation channel opening, second retest – cell-based, second round, Fluo4, HEK293 TRPC4beta/mu-opioid, 1 µM, confirmation (AID 2461;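 active = primary screen active and over 50% activation in each of two duplicate runs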;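 as to activation: 0% = wells without test compound as baseline of integrated fluorescence ratio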); settings: Fluo4 calcium fluorescence, at 1 µM; hits give high values
[3] = system: TRPC4 (transient receptor potential cation channel C4 beta), mouse; test: potentiation of DAMGO EC20 TRPC4 response – cell-based, second round, Fluo-4, HEK293 TRPC4beta/mu-opioid, 1 µM, confirmation (AID 2554;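 active = primary screen hit whose fluorescence ratio, in both repeats, exceeds the weak agonist control mean by 3 SD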); settings: DAMGO EC20, Fluo-4 calcium flux, at 1 µM; hits give high values
[4] = system: TRPC4 beta (transient receptor potential cation channel C4), mouse; test: potentiation of DAMGO EC20 TRPC4 response – cell-based, Fluo-4, HEK293 TRPC4beta/mu-opioid, confirmation (AID 2555;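 active = primary screen hit whose calcium fluorescence ratio, in both repeats, exceeds the weak agonist control mean by 3 SD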); settings: DAMGO EC20, Fluo-4 calcium flux, at 10 µM; hits give high values
[5] = biological target: Short transient receptor potential channel 4 (Mus musculus) (UniProt Q9QUQ5); test: blockers of DAMGO-evoked TRPC4 calcium flux – cell-based, Fluo4, HEK293 TRPC4beta/mu-opioid, confirmation (AID 2636;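 active = calcium signal cut by more than 3 SD below the full-agonist control yet still positive, in both repeats and the earlier primary screen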); settings: at 10 µM; hits give high values
[6] = biological target: Short transient receptor potential channel 4 (Mus musculus) (UniProt Q9QUQ5); test: blockers of DAMGO-evoked TRPC4 calcium flux – cell-based, second round, Fluo4, HEK293 TRPC4beta/mu-opioid, 1 µM, confirmation (AID 2637;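 active = calcium signal ratio cut to more than 3 SD under the fully stimulated control mean yet still positive, in both repeats and the primary screen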); settings: at 1 µM; hits give high values
[7] = biological target: Short transient receptor potential channel 4 (Mus musculus) (UniProt Q9QUQ5); test: potentiation of DAMGO-evoked TRPC4 calcium signal – cell-based, HEK293 TRPC4/mu-opioid, Fluo-4 calcium, EC20 DAMGO, dose response (AID 434941;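 active = earlier screen potentiator hit that boosts the TRPC4 ion channel at some dose, with a dose response; inactive = no potentiation, no dose response, or not a prior hit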;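 also: calcium entry triggered by an EC20 dose of DAMGO at the co-expressed mu-opioid receptor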)
[8] = biological target: Short transient receptor potential channel 4 (Mus musculus) (UniProt Q9QUQ5); test: block of DAMGO-driven TRPC4 calcium entry – cell-based, HEK293 TRPC4/mu-opioid, Fluo-4 calcium, dose response (AID 434942)
[9] = biological target: Short transient receptor potential channel 6 (Mus musculus) (UniProt Q61143); test: TRPC6 blockade by TRPC4 inhibitor hits – cell-based, HEK293, membrane potential dye, duplicate, selectivity assay for TRPC4 inhibitor project, confirmation (AID 434948;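 active = active in primary screen and both duplicates, each dropping signal beyond three positive-control SD with fluorescence still positive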); settings: HEK293 TRPC6, membrane potential dye fluorescence, at 10 µM, stimulated with maximal-effect acetylcholine; hits give high values
[10] = biological target: Short transient receptor potential channel 6 (Mus musculus) (UniProt Q61143); test: TRPC6 opening by TRPC4 activator hits – cell-based, HEK293, membrane potential dye, duplicate, selectivity assay for TRPC4 activator project, confirmation (AID 434950;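 active = membrane potential signal rise above negative control mean plus 3 SD in both duplicates, also active in the earlier TRPC4 screen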;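 as to activation: 0% = buffer only wells and 100% = acetylcholine maximal-effect wells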); settings: HEK293 TRPC6, membrane potential fluorescence, at 10 µM; activation: hits give high values; outcome: activation
[11] = biological target: Short transient receptor potential channel 6 (Mus musculus) (UniProt Q61143); test: positive modulators of mouse TRPC6 channel – HEK293 cells, membrane potential dye, duplicate, selectivity assay for TRPC4 potentiator project, confirmation (AID 434952;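 active = compound raising the membrane signal above positive-control mean plus 3 SD in both repeats, and a primary screen hit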); settings: HEK293 TRPC6, membrane potential dye fluorescence, at 10 µM, maximal acetylcholine added after compound; hits give high values
[12] = biological target: Short transient receptor potential channel 4 (Mus musculus) (UniProt Q9QUQ5); test: calcium flux activators in TRPC4/5HT1a cells, counter-screen for TRPC4 activator project, cell-based, second counter screen, HEK293 TRPC4/5HT1a, Fluo-4 (AID 434977;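 active = calcium signal rise above buffer-control mean plus 5 SD in both duplicates, and also a hit in the primary screen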;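 as to activation: plate controls were assay buffer for no effect and maximal serotonin response for full effect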); settings: Fluo-4 calcium flux, at 10 µM; hits give high values
[13] = serotonin-gated TRPC4 signal block – cell-based, second counter screen, HEK293 TRPC4/5HT1a, Fluo-4, counter-screen for TRPC4 inhibitor project, confirmation (AID 434978;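 active = primary screen active whose calcium signal fell more than 3 SD beyond the full-serotonin control mean in both duplicate plates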;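 also: serotonin given first at submaximal then at maximal dose after compound preincubation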); settings: Fluo-4 calcium flux, at 10 µM, serotonin added to trigger calcium flux; hits give high values
[14] = system: TRPC4 (mouse), co-expressed with 5HT1a in HEK293; test: enhancement of serotonin-evoked TRPC4 response – cell-based, second counter screen, HEK293 TRPC4/5HT1a, Fluo-4, counter-screen for TRPC4 potentiator project, confirmation (AID 434979;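 active = signal rise over 3 SD above mean of control wells given weak agonist, in both repeats and first screen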); settings: Fluo-4 calcium flux, at 10 µM, serotonin added at its EC20 dose; hits give high values
[15] = nonspecific calcium rise without TRPC4 – cell-based, HEK293 mu-opioid receptor line, counter-screen for TRPC4 activator project, confirmation (AID 449723;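 active = hit in primary screen, with calcium signal over 5 SD above buffer well mean in both duplicates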;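 also: counter screen cells carry the mu-opioid receptor alone and lack TRPC4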); settings: HEK293 mu-opioid cells, Fluo-4 calcium fluorescence, at 10 µM; hits give high values
[16] = nonspecific potentiation of DAMGO calcium response – cell-based, HEK293 mu-opioid receptor line, counter-screen for TRPC4 allosteric potentiator project, confirmation (AID 449724;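 active = calcium signal rise more than 3 SD above the low-dose agonist control mean, in both duplicate plates and the primary screen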); settings: HEK293 mu-opioid receptor cells, Fluo-4 calcium flux, at 10 µM, compound added before EC20 DAMGO stimulus; hits give high values

Short transient receptor potential channel 6 (Mus musculus), sequence (Q61143 whole entry, looked up): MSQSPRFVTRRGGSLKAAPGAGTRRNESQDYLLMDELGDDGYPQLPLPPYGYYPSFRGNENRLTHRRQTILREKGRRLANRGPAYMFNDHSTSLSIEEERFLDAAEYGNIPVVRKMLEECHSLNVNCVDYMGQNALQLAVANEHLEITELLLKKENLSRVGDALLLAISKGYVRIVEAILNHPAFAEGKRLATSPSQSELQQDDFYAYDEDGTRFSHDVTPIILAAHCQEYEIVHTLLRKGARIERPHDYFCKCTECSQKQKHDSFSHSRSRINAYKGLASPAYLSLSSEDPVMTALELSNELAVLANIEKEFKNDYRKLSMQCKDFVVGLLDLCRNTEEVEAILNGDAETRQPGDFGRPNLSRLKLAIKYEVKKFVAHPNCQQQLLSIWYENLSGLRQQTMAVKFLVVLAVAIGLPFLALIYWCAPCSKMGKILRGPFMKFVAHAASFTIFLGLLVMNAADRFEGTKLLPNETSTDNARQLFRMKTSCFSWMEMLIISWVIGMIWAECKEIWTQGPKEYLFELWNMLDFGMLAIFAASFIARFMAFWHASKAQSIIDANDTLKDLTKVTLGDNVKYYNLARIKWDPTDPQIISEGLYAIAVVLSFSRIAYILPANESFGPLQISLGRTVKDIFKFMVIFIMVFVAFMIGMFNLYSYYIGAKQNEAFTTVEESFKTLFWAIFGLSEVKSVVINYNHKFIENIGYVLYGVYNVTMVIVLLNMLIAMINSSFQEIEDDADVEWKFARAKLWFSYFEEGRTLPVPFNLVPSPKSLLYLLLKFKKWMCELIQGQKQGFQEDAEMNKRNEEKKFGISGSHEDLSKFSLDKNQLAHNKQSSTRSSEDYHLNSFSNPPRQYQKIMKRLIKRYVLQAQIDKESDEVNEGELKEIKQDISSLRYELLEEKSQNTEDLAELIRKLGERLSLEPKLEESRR
Short transient receptor potential channel 4 (Mus musculus), sequence (Q9QUQ5 whole entry, looked up): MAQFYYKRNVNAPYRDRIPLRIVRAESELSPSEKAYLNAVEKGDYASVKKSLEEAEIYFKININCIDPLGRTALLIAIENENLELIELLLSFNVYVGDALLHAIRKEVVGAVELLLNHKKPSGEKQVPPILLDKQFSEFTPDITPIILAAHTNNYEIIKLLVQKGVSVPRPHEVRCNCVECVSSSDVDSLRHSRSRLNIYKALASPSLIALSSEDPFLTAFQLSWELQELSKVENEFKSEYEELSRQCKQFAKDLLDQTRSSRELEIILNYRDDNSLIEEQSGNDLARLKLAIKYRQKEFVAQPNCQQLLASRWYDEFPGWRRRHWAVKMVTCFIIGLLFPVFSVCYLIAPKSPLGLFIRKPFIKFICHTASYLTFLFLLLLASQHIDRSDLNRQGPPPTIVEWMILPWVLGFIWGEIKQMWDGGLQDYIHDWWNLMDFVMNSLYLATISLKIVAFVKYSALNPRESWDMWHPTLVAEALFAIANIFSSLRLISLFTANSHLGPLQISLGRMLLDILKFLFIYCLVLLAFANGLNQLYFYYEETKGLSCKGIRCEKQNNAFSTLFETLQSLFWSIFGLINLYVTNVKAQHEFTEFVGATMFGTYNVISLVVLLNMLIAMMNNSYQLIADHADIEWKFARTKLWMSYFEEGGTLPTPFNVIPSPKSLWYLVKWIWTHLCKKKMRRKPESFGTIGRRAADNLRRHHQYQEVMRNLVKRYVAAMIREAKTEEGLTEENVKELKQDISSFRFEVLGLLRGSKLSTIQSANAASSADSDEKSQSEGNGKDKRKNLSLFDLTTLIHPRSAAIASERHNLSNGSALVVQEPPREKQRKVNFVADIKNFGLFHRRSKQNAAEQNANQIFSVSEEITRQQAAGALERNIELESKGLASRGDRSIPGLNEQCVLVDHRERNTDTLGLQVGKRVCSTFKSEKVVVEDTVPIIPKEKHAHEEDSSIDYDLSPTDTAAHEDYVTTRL

Clc1ccc2nc(N3CCNCC3)nc(-c3ccccc3)c2c1
active: activation [1] 74% | activation [12] 26.8% | activation [15] 12.1%
inactive: outcome [2] | outcome [3] | outcome [4] | outcome [5] | outcome [6] | outcome [7] | outcome [8] | outcome [9] | outcome [10] | outcome [11] | outcome [13] | outcome [14] | outcome [16]

CCCCN(CC)CCCNC(=O)Cn1nc(Cc2cccnc2)c2ccccc2c1=O
inactive: outcome [2] | outcome [3] | outcome [4] | outcome [5] | outcome [6] | outcome [7] | outcome [8] | outcome [9] | outcome [10] | outcome [11] | outcome [13] | outcome [14] | outcome [15] | outcome [16]
active: activation [1] 86% | activation [12] 28.3%

CCN1/C(=C\c2ccc3cc(C)ccc3[n+]2CC)Sc2cc(C)c(C)cc21
inactive: outcome [2] | outcome [3] | outcome [5] | outcome [6] | outcome [7] | outcome [8] | outcome [9] | outcome [10] | outcome [11] | outcome [13]
active: activation [1] 177% | potentiation [4] 59% | activation [12] 66.7% | potentiation [14] 41.7% | activation [15] 152% | activation [16] 1520%

Cc1oc(-c2ccccc2Cl)nc1CS(=O)CC(=O)NCCCN1CC(C)CC(C)C1 (stereo not given)
inactive: outcome [3] | outcome [4] | outcome [5] | outcome [6] | outcome [7] | outcome [8] | outcome [9] | outcome [11] | outcome [13] | outcome [14] | outcome [15] | outcome [16]
active: activation [1] 78% | activation [2] 58% | activation [10] 31% | activation [12] 20.1%

Cc1cccc(OCCOCCN2CCNCC2)c1C
active: activation [1] 167% | activation [2] 69% | activation [10] 35% | activation [12] 65.6%
inactive: outcome [3] | outcome [4] | outcome [5] | outcome [6] | outcome [7] | outcome [8] | outcome [9] | outcome [11] | outcome [13] | outcome [14] | outcome [15] | outcome [16]

COc1ccc(C(CNC(=O)c2cccc(Br)c2)N2CCCC2)cc1 (stereo not given)
inactive: outcome [1] | outcome [2] | outcome [3] | outcome [4] | outcome [5] | outcome [6] | outcome [7] | outcome [8] | outcome [9] | outcome [11] | outcome [12] | outcome [13] | outcome [14] | outcome [15] | outcome [16]
active: activation [10] 61.5%

COc1ccc(CNCc2cn(-c3cccc(F)c3)nc2-c2ccc(C)o2)cc1
active: activation [1] 156% | activation [15] 12.4%
inactive: outcome [2] | outcome [3] | outcome [4] | outcome [5] | outcome [6] | outcome [7] | outcome [8] | outcome [9] | outcome [10] | outcome [11] | outcome [12] | outcome [13] | outcome [14] | outcome [16]

CCCCN(CC)CCNc1c(N2CCN(C(=O)OCC)CC2)c(=O)c1=O
inactive: outcome [2] | outcome [3] | outcome [4] | outcome [5] | outcome [6] | outcome [7] | outcome [8] | outcome [9] | outcome [11] | outcome [12] | outcome [13] | outcome [14] | outcome [15] | outcome [16]
active: activation [1] 155% | activation [10] 30.5%

CN(C)CCCN(C(=O)c1ccc(S(=O)(=O)N2CCCCCC2)cc1)c1nc2c(F)cc(F)cc2s1
active: activation [1] 133%
inactive: outcome [2] | outcome [3] | outcome [4] | outcome [5] | outcome [6] | outcome [7] | outcome [8] | outcome [9] | outcome [10] | outcome [11] | outcome [12] | outcome [13] | outcome [14] | outcome [15] | outcome [16]

CN1C(CC(=O)Nc2ccc(Br)cc2)c2ccccc2CC1(C)C (stereo not given)
inactive: outcome [2] | outcome [3] | outcome [4] | outcome [5] | outcome [6] | outcome [7] | outcome [8] | outcome [9] | outcome [11] | outcome [13] | outcome [14] | outcome [15] | outcome [16]
active: activation [1] 97% | activation [10] 28.5% | activation [12] 7.45%

COc1ccc(C(CNC(=O)Cc2cccs2)N(C)C)cc1 (stereo not given)
inactive: outcome [3] | outcome [4] | outcome [5] | outcome [6] | outcome [7] | outcome [8] | outcome [9] | outcome [11] | outcome [12] | outcome [13] | outcome [14] | outcome [15] | outcome [16]
active: activation [1] 102% | activation [2] 103% | activation [10] 36.5%

COc1cc(OC)c(OC)cc1CCC(C)NCCC(c1ccccc1)c1ccccc1 (stereo not given)
active: activation [1] 106% | activation [10] 28% | activation [12] 66.8% | activation [15] 11.2%
inactive: outcome [2] | outcome [3] | outcome [4] | outcome [5] | outcome [6] | outcome [7] | outcome [8] | outcome [9] | outcome [11] | outcome [13] | outcome [14] | outcome [16]

CN(C)CCCN(C(=O)c1ccc(S(=O)(=O)N2CCc3ccccc32)cc1)c1nc2ccc(F)cc2s1
active: activation [1] 79%
inactive: outcome [2] | outcome [3] | outcome [4] | outcome [5] | outcome [6] | outcome [7] | outcome [8] | outcome [9] | outcome [10] | outcome [11] | outcome [12] | outcome [13] | outcome [14] | outcome [15] | outcome [16]

CC1CC(C)CN(CCCNC(=O)c2ccc3c(c2)N(Cc2ccccc2)C(=O)c2ccccc2S3=O)C1 (stereo not given)
active: activation [1] 106% | activation [2] 54% | activation [12] 23.8%
inactive: outcome [3] | outcome [4] | outcome [5] | outcome [6] | outcome [7] | outcome [8] | outcome [9] | outcome [10] | outcome [11] | outcome [13] | outcome [14] | outcome [15] | outcome [16]

Cc1ccc(NC(=O)NCC(c2ccccc2)N(C)C)cc1 (stereo not given)
inactive: outcome [3] | outcome [4] | outcome [5] | outcome [6] | outcome [7] | outcome [8] | outcome [9] | outcome [11] | outcome [12] | outcome [13] | outcome [14] | outcome [15] | outcome [16]
active: activation [1] 107% | activation [2] 136% | activation [10] 38.5%
